Assay results as given in PubChem BioAssay AID720519 (National Center for Advancing Translational Sciences (NCATS), 2013).
Records with an inconclusive call do not appear. Active and inactive are the calls of the source. The call rests on the fitted dose curve; in most records, active means well fitted activation curve with a large enough effect; inconclusive means small, poorly fitted or top-dose-only effect; inactive means flat fitted curve, though single readings scatter.

Test: qHTS for Inhibitors of Cell Surface uPA Generation: Confirmatory Assay for Cherry-picked Compounds
Conditions: cell surface uPA activity generation, qHTS confirmation; series mostly up to 115 µM
How it was run: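 RAW 264.7 cells at 4000/well, incubated overnight, then treated with compounds. After 24 h at 37 C, viability was read by ATPlite luminescence. An increase in signal indicates blocked uPA-dependent LF entry.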

Potency, inactive:
CC(C)CN(C(=O)CN1CCC(C)CC1)c1c(N)n(CC(C)C)c(=O)[nH]c1=O
COc1cc(CN2CCNC(=O)C2CC(=O)NCCCC2CCCC2)cc(OC)c1 (centres undefined)
COc1ccc(NC(=O)/C(N=Nc2cc(S(=O)(=O)Nc3ccc(OC)cc3)ccc2OC)=C(\C)O)cc1
CC(C)N1CCc2c(sc(NC(=O)CCc3ccccc3)c2C(N)=O)C1
O=c1[nH]c2ccccc2cc1CN(CC1CCCO1)S(=O)(=O)c1ccccc1 (centres undefined)
O=C(NCCN1CCOCC1)c1ccccc1Cl
CCC(C)NC(=O)c1ccc2nc(-c3ccc(OC)c(OC)c3)c(-c3ccc(OC)c(OC)c3)nc2c1 (centres undefined)
CCCS(=O)(=O)c1ccc(COC(=O)Cc2ccc([N+](=O)[O-])cc2)cc1
COc1ccc(CNC(=O)C2CCC(CNS(=O)(=O)c3ccc(C)cc3)CC2)cc1 (centres undefined)
O=C(COC(=O)/C=C/c1cccc(F)c1)Nc1ccccc1
COc1ccc(NC(=O)c2nn(C)c3c2CS(=O)(=O)c2ccccc2-3)cc1
O=C(OCC(=O)N1CCOCC1)c1c(Cl)ccc(Cl)c1Cl
COc1ccc(S(=O)(=O)N2CCOCC2)cc1NC(=O)CN1C(=O)NC2(CCCC2)C1=O
CCNC(=S)NNC(=O)c1ccncc1
C=CCn1c(C)cc(C(=O)COC(=O)/C=C/c2cccc(OC)c2)c1C
Cn1cccc1Cc1nnc(SCC(=O)Nc2ccc3c(c2)OCCO3)n1-c1ccc(F)cc1
COc1ccccc1C(=O)Nc1cccc(C(=O)c2ccccc2)c1
COc1ccccc1N1CCN(C2CC(=O)N(c3ccccc3)C2=O)CC1 (centres undefined)
COc1ccc(C(=O)CC(=O)C(=O)Nc2ccccc2)cc1
CC(C)NC(=O)NC(=O)CN1C(=O)NC(Cc2c[nH]c3ccccc23)C1=O (centres undefined)
O=C(NCCN1CCOCC1)c1ccc2c(c1)N(Cc1ccc(Cl)cc1)CCS2
Cc1ccc(-n2ncc(C(=O)NC3CC3)c2C2CCN(C(=O)OC(C)(C)C)CC2)cc1
CC(=O)[C@@]1(O)[C@H](C)CC2C3CC=C4CC(OP(=O)(O)O)CC[C@]4(C)C3CC[C@@]21C (some centres undefined)
COc1ccc(N(C(C)C(=O)NN=C2CCCC2)S(C)(=O)=O)cc1 (centres undefined)
CCC(CC)Nc1ccc(C(CC(N)=O)NC(=O)Cc2ccc(Br)cc2)cc1[N+](=O)[O-] (centres undefined)
Cc1ccc(N2C(=O)CC(N3CCN/C3=C3\CC/C(=C\c4ccccc4)C3=O)C2=O)cc1 (centres undefined)
CC1(C)Oc2ccc3ccc(=O)oc3c2[C@@H](O)[C@H]1O
COc1cc(CN2CCN(c3ncccn3)CC2)cc(OC)c1
CSc1ccccc1OCc1cc(C(=O)NCCCn2nc(C)cc2C)no1
Cc1c(C(=O)N(Cc2ccccc2Cl)C2CCS(=O)(=O)C2)oc2ccccc12 (centres undefined)
CSc1nc(-c2ccccc2)nc(C(Cl)Cl)n1
COc1ccc(OC)c(NC(=O)C2CCCN2C(=O)C2CCC(C)CC2)c1 (centres undefined)
O=C(CSc1ccc(Cl)cc1)N1CCCC1
COc1ccccc1N=Nc1c(C)[nH]n(-c2ccccc2)c1=O
CCOc1cc(/C=N/Nc2cc(C)nc3ccc(C)cc23)ccc1O
CC(=O)N1CCN(C(=O)CSc2cc(C)c(Br)cc2C)CC1
Cc1ccc(C(O)(COC(=O)C(C)C)COC(=O)C(C)C)c(O)c1
CCc1cc(CC)c(/C=N/NC(N)=O)c(CC)c1
C=CCc1cc(S(=O)(=O)c2ccc(O)c(CC=C)c2)ccc1O
